Key:
Assay in all cases: PBM binding z-score (relative to random genomic background probes); higher = stronger binding; sequences stand for … in GC…GCGATTGACAGCGTAGAATGAAGG
[1] = tested on: FXR:RXRa (NR concentration 270 nM, RXRa partner concentration 90 nM)
Procedure, shortened: (§1)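 Antibodies against each partner of ligand-free nuclear receptor dimers (one per run) detected binding on custom Agilent 4×180K protein-binding microarrays after 1 h incubation. The double-stranded probes had 34-nt variable regions carrying direct-repeat seeds, single-nucleotide variants, half-site ablations and random human genomic background sequences. Binding z-scores, from regression-normalized fluorescence, use the random background probes as reference.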

[2] = tested on: LXRa:RXRa (NR concentration 270 nM, RXRa partner concentration 90 nM)
Procedure, shortened: as §1

[3] = tested on: LXRa homodimer (NR concentration 270 nM)
Procedure, shortened: as §1

[4] = tested on: LXRb:RXRa (NR concentration 270 nM, RXRa partner concentration 90 nM)
Procedure, shortened: as §1

[5] = tested on: LXRb homodimer (NR concentration 270 nM)
Procedure, shortened: as §1

[6] = tested on: PPARa:RXRa (NR concentration 270 nM, RXRa partner concentration 90 nM)
Procedure, shortened: as §1

[7] = tested on: PPARg:RXRa (NR concentration 180 nM, RXRa partner concentration 90 nM)
Procedure, shortened: as §1

[8] = tested on: PPARg:RXRa 270nM:90nM, anti-RXR (NR concentration 270 nM, RXRa partner concentration 90 nM)
Procedure, shortened: as §1

[9] = tested on: PPARg:RXRa 30nM:10nM, anti-RXR (NR concentration 30 nM, RXRa partner concentration 10 nM)
Procedure, shortened: as §1

[10] = tested on: PPARg:RXRa 90nM:30nM, anti-RXR (NR concentration 90 nM, RXRa partner concentration 30 nM)
Procedure, shortened: as §1

[11] = tested on: PPARg:RXRa DBDmut IVT, anti-RXR (DBD mutation: RXRa K156A/R161A, NR concentration 270 nM, RXRa partner concentration 90 nM)
Procedure, shortened: as §1

[12] = tested on: PPARg:RXRa IVT, anti-PPARg (NR concentration 270 nM, RXRa partner concentration 90 nM)
Procedure, shortened: as §1

[13] = tested on: PPARg DBDmut:RXRa IVT, anti-PPARg (DBD mutation: PPARg1 K132A/R137A, NR concentration 270 nM, RXRa partner concentration 90 nM)
Procedure, shortened: as §1

[14] = tested on: PPARg DBDmut IVT, anti-PPARg (DBD mutation: PPARg1 K132A/R137A, NR concentration 270 nM)
Procedure, shortened: as §1

[15] = tested on: PPARg homodimer (NR concentration 180 nM)
Procedure, shortened: as §1

[16] = tested on: PXR:RXRa (NR concentration 270 nM, RXRa partner concentration 90 nM)
Procedure, shortened: as §1

[17] = tested on: PXR homodimer (NR concentration 270 nM)
Procedure, shortened: as §1

[18] = tested on: RARa:RXR (NR concentration 270 nM, RXRa partner concentration 90 nM)
Procedure, shortened: as §1

[19] = tested on: RARa homodimer (NR concentration 270 nM)
Procedure, shortened: as §1

[20] = tested on: RARb:RXRa (NR concentration 270 nM, RXRa partner concentration 90 nM)
Procedure, shortened: as §1

Sequence | PBM binding z-score [1] | PBM binding z-score [2] | PBM binding z-score [3] | PBM binding z-score [4] | PBM binding z-score [5] | PBM binding z-score [6] | PBM binding z-score [7] | PBM binding z-score [8] | PBM binding z-score [9] | PBM binding z-score [10] | PBM binding z-score [11] | PBM binding z-score [12] | PBM binding z-score [13] | PBM binding z-score [14] | PBM binding z-score [15] | PBM binding z-score [16] | PBM binding z-score [17] | PBM binding z-score [18] | PBM binding z-score [19] | PBM binding z-score [20]
CTGACTGGGGCATAAGGTTACCATAAGCCAGCCC | 0.671 | 2.05 | 0.0158 | 1.61 | -0.345 | 2.69 | 3.2 | 3.99 | 2.16 | 3.9 | 4.6 | 4.79 | 0.707 | -0.07 | 1.02 | 0.767 | -0.461 | 1.62 | -0.242 | 1.94
CGAACTAGGTCATTGACAGGATAGTGAATAGTAA | 4.3 | 2.82 | 0.355 | 2.01 | -0.145 | 4.83 | 7.71 | 6.36 | 3.54 | 5.85 | 7.87 | 8.1 | 4.08 | 2.22 | 1.94 | 1.25 | 0.363 | 1.88 | 0.385 | 3.59
CGAATGAGGGCATGAGTTGATAGCAAATGCCGAT | 0.504 | 0.377 | -0.461 | 0.209 | -0.511 | 1.7 | 1.92 | 1.99 | 0.599 | 1.49 | 4 | 3.15 | 0.455 | -0.417 | 0.0655 | 0.525 | 0.166 | 0.61 | -0.437 | 1.8
CGCCCAAGGTCAATGCTAGGTCAGTGAAAGCATT | 6.51 | 5.61 | 2.46 | 4.24 | 0.667 | 4.93 | 4.07 | 4.33 | 1.03 | 3.08 | 2.79 | 3.47 | -0.141 | -0.36 | 5.9 | 4.68 | 1.04 | 6.04 | 0.81 | 5.09
GCTAGCAGGCGATTTGGGTCACTCAATGACGGGC | 0.0524 | -0.217 | -0.513 | -0.281 | -0.929 | 1.48 | 0.632 | 0.575 | -0.192 | 0.427 | 1.67 | 2.53 | -0.476 | -0.307 | -0.254 | 0.00388 | -0.474 | 0.575 | -0.848 | 0.752
CCTGCTAGGTCATGGTGAGCTAATCTACAGTATG | 3.57 | 2.37 | -0.17 | 1.56 | -0.467 | 3.41 | 2.55 | 2.76 | 0.872 | 1.78 | 4.15 | 3.71 | 1.17 | 0.341 | 0.897 | 1.14 | -0.321 | 2.29 | -0.0406 | 3.77
CCAAGTTGGTCAAGGTCACACACGCTATAGGTAC | 4.98 | 4.1 | 1.98 | 3.73 | 0.363 | 4.23 | 3.48 | 4.02 | 1.45 | 3.14 | 2.97 | 3.8 | 0.633 | 0.94 | 3.54 | 4.6 | 4.77 | 4.56 | 1.99 | 4.27
CCTAGCAGGCCAAGCTGGGTCACTCAAGGCTTGA | 1.55 | 0.966 | -0.429 | 0.821 | -1.36 | 1.82 | -0.199 | 0.0206 | -0.847 | -0.107 | 1.17 | 0.818 | -0.82 | -1.65 | 0.234 | 0.605 | -0.579 | 1.29 | -0.984 | 1.7
TATTGTAGATCAGCAGGTTAAGAAAGCTGGCCAA | -0.221 | -0.214 | -0.56 | -0.0553 | -0.105 | 0.342 | -0.269 | 0.483 | -0.249 | 0.429 | -0.472 | 0.909 | 0.264 | -0.14 | -0.31 | -0.184 | -0.219 | -0.00412 | -0.421 | -0.104
CAAACTAGGTCAAAGGACAAAGTCGAGCCAACCA | 4.29 | 3.41 | 0.833 | 2.68 | 0.636 | 5.81 | 10.2 | 8.77 | 8.72 | 9.77 | 8.09 | 8.38 | 2.59 | 0.234 | 1.32 | 1.72 | 0.313 | 3.01 | 0.239 | 4.03
GTTTACGGGTCAAAGGTTATAGCATGAATAGAAT | 6.92 | 5.94 | 0.633 | 6 | 0.401 | 6.92 | 11.3 | 9.13 | 9.06 | 10.1 | 4.49 | 6.3 | 1.34 | 0.914 | 2.36 | 6.4 | 0.568 | 8.19 | 0.857 | 4.66
AGAATGAGGTTACCAAATATCAGGGAAACGCTTG | 1.57 | 2.74 | -0.144 | 1.81 | -0.351 | 3.3 | 2.58 | 2.84 | 1.07 | 2.04 | 4.3 | 3.78 | 1.63 | 0.617 | 0.301 | 1.05 | 0.00391 | 1.77 | -0.0256 | 2.1
CGTCCAAGTTCAAGGTCAGTGAAAGAGACTCGAA | 4.93 | 4.22 | 1.93 | 3.18 | 0.857 | 4.02 | 2.06 | 2.5 | 0.198 | 1.24 | 0.857 | 1.87 | 0.331 | -0.271 | 4.01 | 4.56 | 3.81 | 3.81 | 2.09 | 4.49
AGCTCTAGGTAACAAGTTCAGTGAAAGAGAGGAC | 0.5 | 0.614 | 0.194 | 0.684 | 0.134 | 1.53 | 1.33 | 1.92 | 0.448 | 1.34 | 3.82 | 2.13 | 0.734 | 0.272 | 0.839 | 1.63 | 1.98 | 0.544 | 0.529 | 1.64

Reference: the supplement of paper PMC6555819
